In the supplement of paper PMC6555819 one finds PBM binding z-score data, which are given here for 40 sequences.

This assay relates to VDR:RXRa (NR concentration 270 nM, RXRa partner concentration 90 nM). The experiment in a line: PBM binding z-score (relative to random genomic background probes); higher = stronger binding; sequences stand for … in GC…GCGATTGACAGCGTAGAATGAAGG
The protocol: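 Protein-binding microarray (Agilent 4x180K custom design, double-stranded 60-nt probes: 5' GC cap, 34-nt variable region, 24-nt constant primer region; full probe sequence given). Purified or IVT nuclear receptor:RXRα heterodimers (3:1 NR:RXRα, mostly 270:90 nM) or homodimers were incubated for 1 h in PBS with 2% milk and no ligand, then detected with Alexa488 antibodies. Fluorescence from o1-orientation probes (~5 replicates averaged) was converted to z-scores against 500 random hg19 background probes. Variable regions are seed direct-repeat (DR0–DR5) sites, all their single-nucleotide variants and half-site ablations.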
Regarding TCTATCAGTTGAAGGGCAACCGACGAGTCCGTTT, the PBM binding z-score came to 1.07.
For TCTGCTAGGTCAACGATGGTTAGCTAATCTGCTA the value was 1.26.
As for TCATATAGGTAAATGCTAGGTGAAAGGCCGATCT, the PBM binding z-score stood at 0.727.
The same measure for CGAATTAGGTCAGAACAGGACAGTGAAGGATGAT: 0.932; for TCTCGGAGGACATGAAAGGTCAGAGCTCGACATC: 2.81.
The same measure for CAGCCTAGGTCAAGGCCAGTATAGGAGGAACGTT: 1.3; for TCAGACAGGTGAAGGTAACCCAGGTACGCAGTCG: 0.641; for TCATATTGGTAAATGCTAGGTGAAAGTCCGATCT: 0.687.
The same measure for CAAACTAGGTCACCGGAAGGTCGAAGTCCGCATG: 4.47; for CGTCAAAGTTCAACTAAGGTAACGGAAAGCACGC: 4.7; for AAAATGAGGTTATACGTAGATCAGGGAAGAAAGT: 1.65.
CCTACTGGGACAAAGGTCATTGATTCCAATGCTC had a PBM binding z-score of 4.67.
For CTACCAAGGTGAACAAGGTCGTGGATTACTATTC the value was 5.77; for CCTAGCAGGCCCATCTGGGTCACTCAAGGCTTGA, -0.0613; for CGTAGCAGGCCAATCTGGGTCACTCAAGGCTTGA, 0.309.
The same measure for ATATGTAGGTTTAGGGTCATTCAGGTTGGTTCGC: 5.54; for GCGACTGGGGCAAAGCAGGTTACCATGAGGTTGG: 0.114.
The same measure for TCTTGTAGATCAAGCAGGTTAAAAAAGCCTGAGT: 1.04.
In turn, TCGAGTTGGTCAAAGGTCACACACTCGAAATGCG had a PBM binding z-score of 5.56.
In the case of TCTAGTTGGTCACGAAGGTCACACACGACGGGTA, the PBM binding z-score was 4.98.
As to AGAATGAGGTTATTAAGATCGGGGAATTGCGGTC, the PBM binding z-score worked out at 1.98.
For TCATATAGGTAAACATGTGAAAGTCCGTAAGTTA the value was 1.1; for CTCGAAAGGCCGGTTGAGGTGAGTATACGGATAA, -0.304.
The sequence ACTCGCAGGACAAAGGTCAGAGCTACGCCAGTGA registered a PBM binding z-score of 2.77.
As to GCTATTAGTTGAAAGGGAAACCGAATGATTCTCG, the PBM binding z-score is 0.00748.
Regarding GATACCGGGTCAGCTAGAGGCCAGAGTATGGAAA, the PBM binding z-score turned out to be 2.26.
For ATCTCTAGGCAACAAGTTCAGTGAAAGAGAGGAC the value was 1.82; for TCATATAGGTAAGGGTGAAAGTCGAACGATATGA, 0.991.
For AGAATGAGGTTACCCAAGATCAGGGAAACGCTTG the value was 1.55; for TCTGCTAGGTCAACGATGGACAGCTAATCTGCTA, 1.21; for TAGCCTAGGTCTTTGGGCCAGTATAGTACGCATC, -0.592.
The same measure for CGAACTAGGTCACAACAGGACAGTGAAGGATGAT: 2.16; for CGACCTAGGTCAAGGACAGTGAATCTCCGCACGC: 1.96.
As to CCTCGGAGGACAGAAGGCCAGAGCTGTCCGCTTT, the PBM binding z-score was -0.762.
For AGTATTAGTTGAGACGAGGGCAACCGATAGGTTG the value was 0.873; for TCTGCTAGGTCTGTTGGTCAGCTAACGAGCTGCC, -0.568; for TCTCGGAGGAGACGAAAGGTCAGAGCTCGACATC, 1.87.
For AATACAGGGTCATCGTAGGCCAGAGTGCGCACAG the value was 5.15; for TCTTGTAGATCAACAGGAGGTTGAGAAAGATCGA, -0.025.
The sequence ACTATTAGTTGAGACGAGGGCAACCGATAGGTTG came in with a PBM binding z-score of 0.889.
